Results on ten molecules are retold here after PubChem BioAssay (NCI).

This is part of a sample that, as a whole, favours compounds with a hit. Of some 79,000 tested, about 15% had one in any assay. Values without a mark were called inactive. Calls of active or inactive are those of the source. Cut-off read from the data, not from the text of the source: active = growth inhibition above about 70%; inactive = the rest.

A short description of assay [1]: NCI Yeast Anticancer Drug Screen. Data for the rad50 strain (AID 155).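 Note: 0% = growth of vehicle-only cultures of the same strain.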 Particulars: S. cerevisiae rad50 strain growth inhibition, stronger effect = higher value. The gist of the method: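 Growth of the mutant yeast was measured after compound exposure and referenced to vehicle-treated cultures.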
The nature of assay [2]: NCI Yeast Anticancer Drug Screen. Data for the mec2-1 strain (AID 157). Particulars: S. cerevisiae mec2-1 strain, stronger effect = higher value. The gist of the method:
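Test agents were screened against the mec2-1 yeast strain, with defined DNA repair or cell cycle alteration. Growth was scored as inhibition against vehicle-only controls.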

Assay [3] in a line: NCI Yeast Anticancer Drug Screen. Data for the sgs1 mgt1 strain (AID 161).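 Note: 0% = growth of cultures given vehicle only.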 Particulars: S. cerevisiae sgs1 mgt1 strain, stronger effect = higher value. The gist of the method:
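Genetically altered yeast, compound exposure, growth inhibition relative to vehicle.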

A short description of assay [4]: NCI Yeast Anticancer Drug Screen. Data for the cln2 rad14 strain (AID 165).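 Note: 0% = growth equal to vehicle treated cultures.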 Particulars: S. cerevisiae cln2 rad14 strain, stronger effect = higher value. In outline:
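Growth of compound-exposed yeast (cln2 rad14 genotype) measured and expressed as inhibition relative to vehicle.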

Assay [5] in a line: NCI Yeast Anticancer Drug Screen. Data for the bub3 strain (AID 167). Particulars: S. cerevisiae bub3 mutant strain, stronger effect = higher value. In outline: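 Whole-cell yeast assay. The mutant strain was incubated with compounds, and growth inhibition was determined by comparison with vehicle-treated cells.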
Assay [6] in a line: NCI Yeast Anticancer Drug Screen. Data for the mlh1 rad18 strain (AID 175). Particulars: S. cerevisiae mlh1 rad18 strain growth inhibition, stronger effect = higher value. In outline: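 In this whole-cell yeast screen, a strain with altered DNA damage repair is challenged with compound, and its growth is measured against matched vehicle-treated controls.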
The mark [7] stands for this setting: at 5.0 µM (retest, dose inferred, filed as 0.5).
[8] abbreviates: at 50.0 µM (retest, dose inferred, filed as 5.0).

Regarding `CCN(CC)c1ccc(N=Nc2ccc(-c3nc4ccc[n+](C)c4s3)cc2)cc1`, the growth inhibition in assay [1] (setting [7]) is 99% (active); in assay [1] (setting [8]) it was 99% (active); in assay [1] (at 50.0 µM), 89.6% (active); in assay [2] (setting [7]), 99% (active); in assay [2] (setting [8]), 99% (active); in assay [2] (at 50.0 µM), 88.8% (active). For the same molecule, the growth inhibition in assay [3] (setting [7]) is 99% (active); in assay [3] (setting [8]) it was 99% (active); in assay [3] (at 50.0 µM), 88.2% (active); in assay [4] (setting [7]) it was 100% (active); in assay [4] (setting [8]), 100% (active); in assay [4] (at 50.0 µM) it was 88.2% (active). For the same molecule, the growth inhibition in assay [5] (setting [7]) was 99% (active); in assay [5] (setting [8]), 99% (active); in assay [5] (at 50.0 µM), 91.1% (active); in assay [6] (setting [7]), 99% (active); in assay [6] (setting [8]) it was 99% (active); in assay [6] (at 50.0 µM) it was 88.8% (active).
As for `CC(=O)O[C@@H]1[C@@H](O)[C@H]2O[C@@H]3C=C(C)CC[C@]3(CO)[C@]1(C)[C@@]21CO1`, the growth inhibition is 34% in assay [1] (setting [7]); 93% (active) in assay [1] (setting [8]); -11.2% in assay [1] (at 50.0 µM); 28% in assay [2] (setting [7]); 96% (active) in assay [2] (setting [8]); -22.9% in assay [2] (at 50.0 µM). For the same molecule, the growth inhibition was 33% in assay [3] (setting [7]); 95% (active) in assay [3] (setting [8]); 5.35% in assay [3] (at 50.0 µM); 52% in assay [4] (setting [7]); 98% (active) in assay [4] (setting [8]); -11.7% in assay [4] (at 50.0 µM). In addition, the growth inhibition in assay [5] (setting [7]) is 13%; in assay [5] (setting [8]), 98% (active); in assay [5] (at 50.0 µM), 9.3%; in assay [6] (setting [7]), 33%; in assay [6] (setting [8]), 95% (active); in assay [6] (at 50.0 µM) it was 91.8% (active).
For the molecule `CCCCN(CC(O)c1ccc(Cl)cc1)c1ccccc1` (stereo not given), the growth inhibition is -1% in assay [1] (setting [7]); 99% (active) in assay [1] (setting [8]); 98.8% (active) in assay [1] (at 50.0 µM); -2% in assay [2] (setting [7]); 99% (active) in assay [2] (setting [8]); 98.8% (active) in assay [2] (at 50.0 µM). Further, the growth inhibition in assay [3] (setting [7]) is -6%; in assay [3] (setting [8]), 98% (active); in assay [3] (at 50.0 µM) it was 98.8% (active); in assay [4] (setting [7]), 1%; in assay [4] (setting [8]), 93% (active); in assay [4] (at 50.0 µM) it was 98.5% (active). Besides, the growth inhibition was 1% in assay [5] (setting [7]); 98% (active) in assay [5] (setting [8]); 95% (active) in assay [5] (at 50.0 µM); 1% in assay [6] (setting [7]); 99% (active) in assay [6] (setting [8]); 96.7% (active) in assay [6] (at 50.0 µM).
For `CN(C)CCSCCN1c2ccccc2Sc2ccc(Cl)cc21`, the growth inhibition in assay [1] (setting [7]) is -5%; in assay [1] (setting [8]), 99% (active); in assay [1] (at 50.0 µM), 57.5%; in assay [2] (setting [7]), -2%; in assay [2] (setting [8]), 99% (active); in assay [2] (at 50.0 µM) it was 99.7% (active). Also, the growth inhibition in assay [3] (setting [7]) was -16%; in assay [3] (setting [8]) it was 99% (active); in assay [3] (at 50.0 µM) it was 98.6% (active); in assay [4] (setting [7]) it was -8%; in assay [4] (setting [8]), 99% (active); in assay [4] (at 50.0 µM) it was 99% (active). The growth inhibition was 4% in assay [5] (setting [7]); 99% (active) in assay [5] (setting [8]); 99.2% (active) in assay [5] (at 50.0 µM); 5% in assay [6] (setting [7]); 99% (active) in assay [6] (setting [8]); 99.5% (active) in assay [6] (at 50.0 µM).
Turning to `ClCc1ccc(OCc2ccccc2)c(OCc2ccccc2)c1`, the growth inhibition in assay [1] (setting [7]) is 4%; in assay [1] (setting [8]), 51%; in assay [1] (at 50.0 µM) it was 79% (active); in assay [2] (setting [7]), 2%; in assay [2] (setting [8]), 67%; in assay [2] (at 50.0 µM), 62.3%. Further, the growth inhibition in assay [3] (setting [7]) is 4%; in assay [3] (setting [8]) it was 87% (active); in assay [3] (at 50.0 µM) it was 89.2% (active); in assay [4] (setting [7]) it was 0%; in assay [4] (setting [8]), 48%; in assay [4] (at 50.0 µM), 82.3% (active). Besides, the growth inhibition was 6% in assay [5] (setting [7]); 77% (active) in assay [5] (setting [8]); 87.2% (active) in assay [5] (at 50.0 µM); 17% in assay [6] (setting [7]); 87% (active) in assay [6] (setting [8]); 94.2% (active) in assay [6] (at 50.0 µM).
Consider `N#CN=[N+]([O-])c1ccc(C(=O)O)cc1`, for which the growth inhibition was 80% (active) in assay [1] (setting [7]); 89% (active) in assay [1] (setting [8]); 91.5% (active) in assay [1] (at 50.0 µM); 87% (active) in assay [2] (setting [7]); 93% (active) in assay [2] (setting [8]); 93.8% (active) in assay [2] (at 50.0 µM). In addition, the growth inhibition in assay [3] (setting [7]) was 96% (active); in assay [3] (setting [8]) it was 91% (active); in assay [3] (at 50.0 µM), 91.3% (active); in assay [4] (setting [7]) it was 99% (active); in assay [4] (setting [8]) it was 84% (active); in assay [4] (at 50.0 µM), 91.6% (active). Also, the growth inhibition in assay [5] (setting [7]) was 96% (active); in assay [5] (setting [8]), 87% (active); in assay [5] (at 50.0 µM), 91.5% (active); in assay [6] (setting [7]), 96% (active); in assay [6] (setting [8]), 89% (active); in assay [6] (at 50.0 µM), 90.9% (active).
As to `COc1ccc(/C=C/c2ccnc3ccccc23)cc1OC`, the growth inhibition in assay [1] (setting [7]) was 17%; in assay [1] (setting [8]), 96% (active); in assay [1] (at 50.0 µM), 86.4% (active); in assay [2] (setting [7]), 2%; in assay [2] (setting [8]) it was 97% (active); in assay [2] (at 50.0 µM) it was 90.9% (active). For the same molecule, the growth inhibition was 9% in assay [3] (setting [7]); 98% (active) in assay [3] (setting [8]); 87.9% (active) in assay [3] (at 50.0 µM); 6% in assay [4] (setting [7]); 89% (active) in assay [4] (setting [8]); 83.7% (active) in assay [4] (at 50.0 µM). Also, the growth inhibition in assay [5] (setting [7]) was -8%; in assay [5] (setting [8]) it was 98% (active); in assay [5] (at 50.0 µM), 82.5% (active); in assay [6] (setting [7]) it was 11%; in assay [6] (setting [8]) it was 96% (active); in assay [6] (at 50.0 µM) it was 84.9% (active).
On to `CCC(C)C(C(=O)NOC(=O)c1ccccc1)/C(N)=N/OC(=O)c1ccccc1` (stereo not given), for which the growth inhibition in assay [1] (setting [7]) is 89% (active); in assay [1] (setting [8]) it was 99% (active); in assay [1] (at 50.0 µM), 99.5% (active); in assay [2] (setting [7]) it was 83% (active); in assay [2] (setting [8]), 100% (active); in assay [2] (at 50.0 µM) it was 98.3% (active). The growth inhibition was 96% (active) in assay [3] (setting [7]); 99% (active) in assay [3] (setting [8]); 99.6% (active) in assay [3] (at 50.0 µM); 87% (active) in assay [4] (setting [7]); 99% (active) in assay [4] (setting [8]); 99.5% (active) in assay [4] (at 50.0 µM). The growth inhibition was 91% (active) in assay [5] (setting [7]); 99% (active) in assay [5] (setting [8]); 99.4% (active) in assay [5] (at 50.0 µM); 97% (active) in assay [6] (setting [7]); 99% (active) in assay [6] (setting [8]); 98.9% (active) in assay [6] (at 50.0 µM).
With `c1ccc(N/N=C2/CCCC3/C(=N\Nc4ccccc4)CCCC23)cc1` (stereo not given), the growth inhibition in assay [1] (setting [7]) was 3%; in assay [1] (setting [8]) it was 99% (active); in assay [1] (at 50.0 µM), 98.2% (active); in assay [2] (setting [7]), -5%; in assay [2] (setting [8]), 99% (active); in assay [2] (at 50.0 µM), 65.5%. In addition, the growth inhibition in assay [3] (setting [7]) is 13%; in assay [3] (setting [8]), 99% (active); in assay [3] (at 50.0 µM), 63.2%; in assay [4] (setting [7]), -11%; in assay [4] (setting [8]), 99% (active); in assay [4] (at 50.0 µM), 73.8% (active). Further, the growth inhibition in assay [5] (setting [7]) was -8%; in assay [5] (setting [8]), 98% (active); in assay [5] (at 50.0 µM) it was 9.85%; in assay [6] (setting [7]) it was 15%; in assay [6] (setting [8]), 99% (active); in assay [6] (at 50.0 µM) it was 96.1% (active).
On to `Cc1ccc(C2=Nc3c(c(C)nn3-c3ccccc3)N=C(C(=O)O)C2)cc1`, for which the growth inhibition in assay [1] (setting [7]) was 1%; in assay [1] (setting [8]) it was 78% (active); in assay [1] (at 50.0 µM), 76.2% (active); in assay [2] (setting [7]), -23%; in assay [2] (setting [8]), 87% (active); in assay [2] (at 50.0 µM), 82.9% (active). The growth inhibition is -3% in assay [3] (setting [7]); 62% in assay [3] (setting [8]); 88.4% (active) in assay [3] (at 50.0 µM); -4% in assay [4] (setting [7]); 92% (active) in assay [4] (setting [8]); 87.5% (active) in assay [4] (at 50.0 µM). Further, the growth inhibition was 2% in assay [5] (setting [7]); 89% (active) in assay [5] (setting [8]); 83.4% (active) in assay [5] (at 50.0 µM); -12% in assay [6] (setting [7]); 86% (active) in assay [6] (setting [8]); 59.3% in assay [6] (at 50.0 µM).
